According to PubChem BioAssay (EPA / NIEHS):
Records with an inconclusive call do not appear. Where a structure was tested more than once in an assay, its records may differ in their call. The source made the active and inactive calls. Rule for the calls, unless noted: active = hit-call score of the fitted dose curve at least 0.9, where 1 is the maximum; inconclusive = response in the unintended direction; inactive = score below 0.9.

Experiments:
[1] = molecular target: human Dopamine Transporter (DAT), SLC6A3 (gene 6531) (UniProt Q01959); test: NVS_TR_hDAT: NovaScreen (NVS) Transporter Assay for human Dopamine Transporter (DAT) (AID 2283374);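 note: activity means loss of bound radioligand signal relative to DMSO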
Method in brief: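 Test chemicals were first screened in duplicate at 25 uM, with actives retested as concentration series. Displacement of a specific radioligand from cell-free human dopamine transporter was measured after 1 h by filtration and scintillation counting.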

[2] = molecular target: human Norepinephrine Transporter (NET), SLC6A2 (gene 6530) (UniProt P23975); test: NVS_TR_hNET: NovaScreen (NVS) Transporter Assay for human Norepinephrine Transporter (NET) (AID 2283377);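 note: cell-free membrane protein extracted from CHO cells expressing human NET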;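 for AC50: displacement of radioligand from human NET seen as loss of scintillation signal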
Method in brief: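 Scintillation counts of filter-retained radioligand served as the readout, taken 1 h post-dosing in a cell-free CHO-derived system. Test chemicals ran first at 25 uM in duplicate; confirmed hits were retested across concentrations.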

[3] = molecular target: mouse Estrogen Receptor alpha (Era), Esr1 (gene 13982) (UniProt P19785); test: NVS_NR_mERa: NovaScreen (NVS) Nuclear Receptor Binding Assay for mouse Estrogen Receptor alpha (Era) (AID 2283378);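 note: hit means loss of bound radioligand signal relative to DMSO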
Method in brief: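 Cell-free radioligand competitive displacement binding, read by filter-based scintillation counting 18 h after dosing. Primary screen run in duplicate at 25 uM, actives retested in concentration series; loss of signal versus DMSO.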

[4] = molecular target: Estrogen receptor beta (Homo sapiens) (UniProt Q92731); test: OT_ER_ERbERb_1440: Odyssey Thera (OT) 24-hour HEK293T Protein-Complementation Assay for Estrogen Receptor-beta/-beta Homodimer (AID 2283380);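 note: fluorescence gain from ER beta LBD homodimer complementation read by laser scanning cytometry; scored as signal increase over DMSO baseline for both agonists and antagonists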
Method in brief: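 Fluorescence increase, nuclear for agonists or whole-cell for antagonists, relative to DMSO vehicle, quantified by laser scanning cytometer after fixation and Draq5 staining. Readout from 24 h treatment of HEK293T cells carrying complementation-paired ER beta LBD (aa 310-547).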

[5] = molecular target: Estrogen receptor (Homo sapiens) (UniProt P03372); test: OT_ERa_GFPERaERE_0480: Odyssey Thera (OT) 8-hour HeLa Transcription Induction Assay for Estrogen Receptor (AID 2283381; active = hit-call score of the fitted dose curve at least 0.9, where 1 is the maximum; inactive = score below 0.9)
Method in brief: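 HeLa cells dosed with compound and imaged by fluorescence microscopy at 8 h; GFP induction from an ERE reporter quantified by high-content image analysis and fitted as gain of signal against DMSO baseline.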

[6] = molecular target: Estrogen receptor (Homo sapiens) (UniProt P03372); test: OT_ERa_GFPERaERE_0120: Odyssey Thera (OT) 2-hour HeLa Transcription Induction Assay for Estrogen Receptor (AID 2283382)
Method in brief: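 HeLa cells were dosed with test chemical and read 2 hours later for GFP-ERα/ERE-linked fluorescent protein induction by fluorescence microscopy. Gain-of-signal was fitted relative to DMSO baseline, quantified by high content image analysis.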

[7] = molecular target: Bile acid receptor (Homo sapiens) (UniProt Q96RI1); test: OT_FXR_FXRSRC1_0480: Odyssey Thera (OT) 8-hour HEK293T Protein-Complementation Assay for Farnesoid X receptor/SRC-1 Co-activator (AID 2283383)
Method in brief: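 HEK293T cells expressing FXR and SRC-1 fused to reporter fragments were dosed with compound for 8 h; fluorescence from the reconstituted reporter marked co-activator recruitment. Gain of signal was fitted against the DMSO baseline.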

[8] = molecular target: Bile acid receptor (Homo sapiens) (UniProt Q96RI1); test: OT_FXR_FXRSRC1_1440: Odyssey Thera (OT) 24-hour HEK293T Protein-Complementation Assay for Farnesoid X receptor/SRC-1 Co-activator (AID 2283384)
Method in brief: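 HEK293T cells were dosed with compound and read 24 h later by fluorescence intensity from protein-fragment complementation reporting FXR/SRC-1 co-activator interaction. Gain of signal was fitted relative to DMSO negative control as baseline.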

[9] = molecular target: Agonist Androgen Response Element (ARE), AR (gene 367) (UniProt P10275); test: OT_AR_ARELUC_AG_1440: Odyssey Thera (OT) 24-hour CHO-K1 Luciferase Assay for Agonist Androgen Response Element (ARE) (AID 2283379)
Method in brief: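 Agonist mode, 24 h exposure in CHO-K1 ARE-luciferase cells; values reflect luminescence induction over vehicle.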

[10] = molecular target: rat Serotonin Transporter (SERT), Slc6a4 (gene 25553) (UniProt P31652); test: NVS_TR_rSERT: NovaScreen (NVS) Transporter Assay for rat Serotonin Transporter (SERT) (AID 2283375)
Method in brief: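 Rat forebrain membranes; radioligand displacement at SERT read by filter-based scintillation counting, 1 h after dosing. Screened in duplicate at 25 uM, actives then run in concentration series; loss of signal versus DMSO baseline.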

Estrogen receptor (Homo sapiens), sequence (P03372 whole entry, looked up): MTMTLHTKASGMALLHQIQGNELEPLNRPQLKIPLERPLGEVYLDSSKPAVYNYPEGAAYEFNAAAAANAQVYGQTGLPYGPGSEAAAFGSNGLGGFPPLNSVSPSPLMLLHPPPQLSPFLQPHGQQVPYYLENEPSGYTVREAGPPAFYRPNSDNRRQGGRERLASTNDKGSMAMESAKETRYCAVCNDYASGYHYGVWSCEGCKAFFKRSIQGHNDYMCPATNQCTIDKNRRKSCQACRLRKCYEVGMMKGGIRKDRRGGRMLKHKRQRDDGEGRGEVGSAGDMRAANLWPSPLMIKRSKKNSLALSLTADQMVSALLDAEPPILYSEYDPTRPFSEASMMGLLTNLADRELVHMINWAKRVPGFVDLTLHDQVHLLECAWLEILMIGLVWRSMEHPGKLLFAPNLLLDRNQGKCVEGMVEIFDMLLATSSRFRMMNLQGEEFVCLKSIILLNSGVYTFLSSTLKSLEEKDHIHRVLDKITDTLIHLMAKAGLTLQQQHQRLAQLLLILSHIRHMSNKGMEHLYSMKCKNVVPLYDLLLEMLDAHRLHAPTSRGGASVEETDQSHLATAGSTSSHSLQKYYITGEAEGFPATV
human Norepinephrine Transporter (NET), SLC6A2 (gene 6530), sequence (P23975 whole entry, looked up): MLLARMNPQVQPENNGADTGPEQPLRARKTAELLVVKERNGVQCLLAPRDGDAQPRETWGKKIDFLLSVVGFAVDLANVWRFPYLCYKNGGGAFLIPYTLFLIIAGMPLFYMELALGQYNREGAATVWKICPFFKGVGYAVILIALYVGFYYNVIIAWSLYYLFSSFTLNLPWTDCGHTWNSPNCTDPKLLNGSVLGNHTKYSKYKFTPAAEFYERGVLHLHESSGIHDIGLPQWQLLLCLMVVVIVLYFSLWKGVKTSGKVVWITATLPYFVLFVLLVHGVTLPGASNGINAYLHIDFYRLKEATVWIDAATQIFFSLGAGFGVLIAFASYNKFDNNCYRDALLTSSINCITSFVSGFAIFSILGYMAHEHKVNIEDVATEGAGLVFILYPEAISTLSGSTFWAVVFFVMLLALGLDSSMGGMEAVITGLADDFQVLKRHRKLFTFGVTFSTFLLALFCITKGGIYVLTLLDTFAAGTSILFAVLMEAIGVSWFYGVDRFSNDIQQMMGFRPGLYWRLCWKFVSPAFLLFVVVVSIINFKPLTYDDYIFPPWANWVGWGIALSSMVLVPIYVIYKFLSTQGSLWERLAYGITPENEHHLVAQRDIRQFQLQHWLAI
Agonist Androgen Response Element (ARE), AR (gene 367), sequence (P10275 whole entry, looked up): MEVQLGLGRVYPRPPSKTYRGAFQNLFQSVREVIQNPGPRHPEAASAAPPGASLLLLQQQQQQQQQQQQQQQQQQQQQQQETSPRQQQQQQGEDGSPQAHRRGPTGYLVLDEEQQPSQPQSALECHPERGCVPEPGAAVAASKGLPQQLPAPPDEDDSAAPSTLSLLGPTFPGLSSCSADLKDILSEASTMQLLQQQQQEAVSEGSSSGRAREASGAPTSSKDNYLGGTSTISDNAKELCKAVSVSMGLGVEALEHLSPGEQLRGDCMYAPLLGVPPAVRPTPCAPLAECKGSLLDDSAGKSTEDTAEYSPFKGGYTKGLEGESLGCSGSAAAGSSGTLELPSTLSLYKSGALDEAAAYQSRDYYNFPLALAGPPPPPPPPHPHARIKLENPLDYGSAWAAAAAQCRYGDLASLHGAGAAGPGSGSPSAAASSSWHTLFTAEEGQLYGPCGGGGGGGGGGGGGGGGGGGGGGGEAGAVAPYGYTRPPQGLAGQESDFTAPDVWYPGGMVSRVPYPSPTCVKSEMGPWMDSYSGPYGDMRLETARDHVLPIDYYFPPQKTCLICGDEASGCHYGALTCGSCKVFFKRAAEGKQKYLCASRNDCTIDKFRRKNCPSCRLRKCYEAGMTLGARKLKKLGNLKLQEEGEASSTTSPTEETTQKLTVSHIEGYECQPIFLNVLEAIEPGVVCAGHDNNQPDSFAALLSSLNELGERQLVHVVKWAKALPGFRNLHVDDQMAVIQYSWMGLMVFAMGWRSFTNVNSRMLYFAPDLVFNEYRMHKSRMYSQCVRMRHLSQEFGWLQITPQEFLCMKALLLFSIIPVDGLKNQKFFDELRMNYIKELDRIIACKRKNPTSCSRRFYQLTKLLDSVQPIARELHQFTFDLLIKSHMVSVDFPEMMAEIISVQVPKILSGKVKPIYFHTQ
Bile acid receptor (Homo sapiens), sequence (Q96RI1 whole entry, looked up, the tested form may be a part): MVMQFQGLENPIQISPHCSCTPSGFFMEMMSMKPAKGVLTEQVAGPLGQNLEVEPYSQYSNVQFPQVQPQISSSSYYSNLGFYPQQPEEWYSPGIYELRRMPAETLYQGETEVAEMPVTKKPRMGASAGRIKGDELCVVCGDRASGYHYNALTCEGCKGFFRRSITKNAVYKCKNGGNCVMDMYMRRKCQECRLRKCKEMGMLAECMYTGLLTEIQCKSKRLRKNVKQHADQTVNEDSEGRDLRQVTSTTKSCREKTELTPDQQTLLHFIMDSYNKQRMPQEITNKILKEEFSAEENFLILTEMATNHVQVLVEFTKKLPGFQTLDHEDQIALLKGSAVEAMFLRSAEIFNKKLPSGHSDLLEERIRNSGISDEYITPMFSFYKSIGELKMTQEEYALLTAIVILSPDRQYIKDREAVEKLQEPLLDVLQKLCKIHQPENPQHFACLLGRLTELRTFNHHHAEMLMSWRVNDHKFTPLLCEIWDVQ
human Dopamine Transporter (DAT), SLC6A3 (gene 6531), sequence (Q01959 whole entry, looked up): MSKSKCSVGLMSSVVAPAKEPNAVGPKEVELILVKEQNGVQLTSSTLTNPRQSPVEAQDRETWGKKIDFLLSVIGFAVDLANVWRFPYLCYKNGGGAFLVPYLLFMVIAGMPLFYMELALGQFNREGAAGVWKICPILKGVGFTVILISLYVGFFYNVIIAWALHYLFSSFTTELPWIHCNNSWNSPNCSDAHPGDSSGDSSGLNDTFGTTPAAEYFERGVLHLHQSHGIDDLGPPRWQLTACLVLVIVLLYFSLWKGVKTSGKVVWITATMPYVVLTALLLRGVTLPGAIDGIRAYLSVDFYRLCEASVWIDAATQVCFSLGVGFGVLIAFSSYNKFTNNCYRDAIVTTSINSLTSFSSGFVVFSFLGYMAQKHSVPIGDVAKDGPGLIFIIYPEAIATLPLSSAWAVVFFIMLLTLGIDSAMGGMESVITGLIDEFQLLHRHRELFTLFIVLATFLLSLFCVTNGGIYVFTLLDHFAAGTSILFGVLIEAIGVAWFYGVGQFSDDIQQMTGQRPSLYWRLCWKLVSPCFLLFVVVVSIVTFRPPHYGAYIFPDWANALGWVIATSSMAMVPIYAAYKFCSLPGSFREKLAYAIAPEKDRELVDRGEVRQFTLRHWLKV
mouse Estrogen Receptor alpha (Era), Esr1 (gene 13982), sequence (P19785 whole entry, looked up): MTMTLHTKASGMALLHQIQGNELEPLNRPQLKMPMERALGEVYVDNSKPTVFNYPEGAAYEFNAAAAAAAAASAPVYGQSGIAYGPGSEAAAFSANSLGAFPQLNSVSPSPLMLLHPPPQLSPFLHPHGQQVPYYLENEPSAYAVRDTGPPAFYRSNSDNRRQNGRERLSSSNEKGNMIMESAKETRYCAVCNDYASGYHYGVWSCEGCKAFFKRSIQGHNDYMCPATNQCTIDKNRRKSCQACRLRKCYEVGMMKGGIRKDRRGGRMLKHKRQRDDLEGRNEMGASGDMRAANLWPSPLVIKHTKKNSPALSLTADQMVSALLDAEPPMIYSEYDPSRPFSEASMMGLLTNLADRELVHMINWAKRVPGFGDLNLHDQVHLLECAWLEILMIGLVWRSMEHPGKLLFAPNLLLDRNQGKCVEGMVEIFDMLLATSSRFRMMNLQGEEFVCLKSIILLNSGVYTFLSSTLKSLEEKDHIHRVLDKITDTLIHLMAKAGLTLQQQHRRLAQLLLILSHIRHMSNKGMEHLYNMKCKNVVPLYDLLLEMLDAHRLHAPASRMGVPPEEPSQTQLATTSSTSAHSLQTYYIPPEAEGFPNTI
Estrogen receptor beta (Homo sapiens), sequence (Q92731 whole entry, looked up, the tested form may be a part): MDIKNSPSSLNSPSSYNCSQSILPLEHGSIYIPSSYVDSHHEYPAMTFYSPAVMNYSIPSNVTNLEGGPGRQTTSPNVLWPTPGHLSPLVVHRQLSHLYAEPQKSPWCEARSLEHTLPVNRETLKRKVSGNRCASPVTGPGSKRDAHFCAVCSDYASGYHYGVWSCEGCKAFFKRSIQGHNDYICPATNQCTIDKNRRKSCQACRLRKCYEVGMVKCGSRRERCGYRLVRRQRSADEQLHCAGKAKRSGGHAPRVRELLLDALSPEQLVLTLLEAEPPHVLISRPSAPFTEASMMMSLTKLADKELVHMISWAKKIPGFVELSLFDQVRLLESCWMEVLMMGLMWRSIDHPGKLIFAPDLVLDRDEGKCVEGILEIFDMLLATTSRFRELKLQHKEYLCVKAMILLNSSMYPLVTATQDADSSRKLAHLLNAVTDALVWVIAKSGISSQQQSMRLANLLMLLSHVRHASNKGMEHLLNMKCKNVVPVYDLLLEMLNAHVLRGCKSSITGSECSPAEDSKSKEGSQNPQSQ
rat Serotonin Transporter (SERT), Slc6a4 (gene 25553), sequence (P31652 whole entry, looked up): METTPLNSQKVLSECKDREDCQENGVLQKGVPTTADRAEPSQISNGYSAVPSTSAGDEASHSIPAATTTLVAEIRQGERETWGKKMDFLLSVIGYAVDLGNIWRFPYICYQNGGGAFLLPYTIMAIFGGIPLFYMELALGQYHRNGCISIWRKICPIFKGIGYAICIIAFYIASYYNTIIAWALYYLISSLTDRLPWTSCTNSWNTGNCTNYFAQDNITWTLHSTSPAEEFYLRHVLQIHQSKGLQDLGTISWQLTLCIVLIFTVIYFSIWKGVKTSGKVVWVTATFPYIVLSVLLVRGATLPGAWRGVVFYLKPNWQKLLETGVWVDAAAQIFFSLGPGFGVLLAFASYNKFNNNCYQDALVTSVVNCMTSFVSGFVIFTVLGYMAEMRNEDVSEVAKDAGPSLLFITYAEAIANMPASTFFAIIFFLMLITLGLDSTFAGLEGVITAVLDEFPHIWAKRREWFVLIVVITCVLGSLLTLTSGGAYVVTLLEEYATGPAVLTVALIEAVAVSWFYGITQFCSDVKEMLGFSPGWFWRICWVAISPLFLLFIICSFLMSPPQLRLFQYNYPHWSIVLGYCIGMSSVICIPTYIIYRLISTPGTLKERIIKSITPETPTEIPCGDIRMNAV

SMILES: CN(C)C(=O)NC1(c2ccccc2)CCN(CCC[C@]2(c3ccc(Cl)c(Cl)c3)CCCN(C(=O)c3ccccc3)C2)CC1
- AC50 [1]: 0.418 µM (active)
- AC50 [2]: 0.124 µM (active)
- outcome [3]: inactive
- outcome [4]: inactive
- outcome [5]: inactive
- outcome [6]: inactive
- AC50 [7]: 15.9 µM (active)
- outcome [8]: inactive

SMILES: NC(=Nc1ccccc1)Nc1ccccc1
- outcome [2]: inactive
- outcome [4]: inactive
- outcome [5]: inactive
- outcome [6]: inactive
- outcome [7]: inactive
- outcome [8]: inactive

SMILES: CCC(C)N(C)C(=O)c1cc2ccccc2c(-c2ccccc2Cl)n1 (centres undefined)
- AC50 [2]: 6.81 µM (active)
- outcome [9]: inactive
- outcome [4]: inactive
- outcome [5]: inactive
- outcome [6]: inactive

SMILES: CCc1cc(C2=C(C(=O)O)N(c3ccccc3C(F)(F)F)S(=O)(=O)c3ccccc32)cc2c1OCO2
- outcome [2]: inactive

SMILES: CCCCC(CC)COP(=O)(OCC(CC)CCCC)OCC(CC)CCCC (centres undefined)
- outcome [1]: inactive
- outcome [4]: inactive
- AC50 [7]: 15.6 µM (active)
- AC50 [8]: 67.1 µM (active)

SMILES: CN(C)CCCN1c2ccccc2Sc2ccc(Cl)cc21
- AC50 [1]: 4.24 µM (active)
- AC50 [10]: 2.55 µM (active)
- outcome [4]: inactive

SMILES: Nc1nc(=S)c2[nH]cnc2[nH]1
- outcome [2]: inactive
- outcome [9]: inactive
- outcome [4]: inactive
- outcome [5]: inactive
- outcome [6]: inactive

SMILES: NC=O
- outcome [4]: inactive

SMILES: O=C(NS(=O)(=O)/C=C/c1cccs1)c1ccc(F)cc1Br
- outcome [9]: inactive
- outcome [4]: inactive
- outcome [5]: inactive
- outcome [6]: inactive
- outcome [7]: inactive
- AC50 [8]: 1.72 µM (active)

SMILES: Cc1c(C)c2c(c(C)c1O)CCC(C)(COc1ccc(CC3SC(=O)NC3=O)cc1)O2 (centres undefined)
- outcome [9]: inactive
- outcome [4]: inactive
- outcome [5]: inactive
- outcome [6]: inactive
- AC50 [7]: 20 µM (active)
- AC50 [8]: 18.2 µM (active)

SMILES: O=C1O[C@H]([C@H](O)CO)C(O)=C1O
- outcome [4]: inactive

SMILES: CC1=C(C)S(=O)(=O)CCS1(=O)=O
- outcome [9]: inactive
- outcome [4]: inactive
- outcome [5]: inactive
- outcome [6]: inactive

SMILES: C=CCCCCCCCCCCCC
- outcome [9]: inactive
- outcome [4]: inactive
- outcome [7]: inactive
- outcome [8]: inactive

SMILES: Oc1ccccc1O
- AC50 [4]: 31 µM (active)

SMILES: O=C(Oc1ccccc1)c1cccc(C(=O)Oc2ccccc2)c1
- outcome [9]: inactive
- outcome [4]: inactive
- AC50 [7]: 72 µM (active)
- outcome [8]: inactive

SMILES: N[C@@H](Cc1c[nH]c2ccccc12)C(=O)O
- outcome [4]: inactive

SMILES: OCC(CO)n1cnc(-c2ccc(F)cc2)c1-c1ccnc(Oc2ccccc2)n1
- outcome [3]: inactive
- outcome [4]: inactive
- outcome [5]: inactive
- outcome [6]: inactive

SMILES: CC(C)(C)c1ccccc1
- outcome [4]: inactive

SMILES: CCCCCCCCCC[N+](C)(C)[O-]
- outcome [9]: inactive
- outcome [4]: inactive
- outcome [5]: inactive
- outcome [6]: inactive

SMILES: CC(=O)O[C@]1(C(C)=O)CC[C@H]2[C@@H]3C=C(Cl)C4=CC(=O)[C@@H]5C[C@@H]5[C@]4(C)[C@H]3CC[C@@]21C
- outcome [4]: inactive

SMILES: CC(=O)OCC(COC(C)=O)OC(C)=O
- outcome [4]: inactive

SMILES: CCCCOC(=O)CCCCC(=O)OCCCC
- outcome [4]: inactive

SMILES: C/C=C/c1ccc(OC)cc1
- outcome [4]: inactive

SMILES: O=[Si]=O
- outcome [4]: inactive
- outcome [5]: inactive
- outcome [6]: inactive

SMILES: CO[C@@H]1COCC[C@@H]1N[C@@H]1CC[C@@](C(=O)N2CCc3ncc(C(F)(F)F)cc3C2)(C(C)C)C1
- outcome [4]: inactive

SMILES: CC(=O)[C@@]1(O)CC[C@H]2[C@@H]3CCC4=CC(=O)CC[C@]4(C)[C@H]3CC[C@@]21C
- AC50 [3]: 10.1 µM (active)
- outcome [3]: inactive
- outcome [4]: inactive

SMILES: CC(C)(O)c1ccc(CNC(=O)c2cccnc2Oc2ccc(F)cc2)cc1
- outcome [4]: inactive

SMILES: NCCOCCOCCN
- outcome [9]: inactive
- outcome [4]: inactive

SMILES: O=C1CCCCC1
- outcome [9]: inactive
- outcome [4]: inactive
- outcome [5]: inactive
- outcome [6]: inactive

SMILES: CC(N)=O
- outcome [4]: inactive

SMILES: C#CC(O)C(CC)CCCC (centres undefined)
- outcome [9]: inactive
- outcome [4]: inactive

SMILES: CCCCC(CC)COC(=O)CCCCCCCC(=O)OCC(CC)CCCC (centres undefined)
- outcome [3]: inactive
- outcome [7]: inactive

SMILES: CCOCCOCCO
- outcome [9]: inactive

SMILES: C/C=C/C=C/C(=O)O
- outcome [4]: inactive
